Experimental data from PubChem BioAssay (Tox21).
Results filed as inconclusive are left out. A call without a number means that no potency is given here. Calls of active or inactive are those of the source. The call rests on the fitted dose curve.

Target: Beta-2 adrenergic receptor (Homo sapiens) (UniProt P07550)
Test: Adrenergic beta2 receptor (ADRB2) small molecule agonists, cell-based qHTS assay (AID 1963593);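 further: CHO cells stably overexpressing human ADRB2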
Summary of the method: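 CHO cells stably over-expressing ADRB2 were plated overnight at 37C, then dosed with compounds plus a stimulation mix containing 100uM IBMX and 25uM Ro-20-1724 for 0.5hr at room temperature. cAMP was measured by HTRF competition, 1hr.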

Chain of Beta-2 adrenergic receptor (Homo sapiens) (P07550 whole entry, looked up): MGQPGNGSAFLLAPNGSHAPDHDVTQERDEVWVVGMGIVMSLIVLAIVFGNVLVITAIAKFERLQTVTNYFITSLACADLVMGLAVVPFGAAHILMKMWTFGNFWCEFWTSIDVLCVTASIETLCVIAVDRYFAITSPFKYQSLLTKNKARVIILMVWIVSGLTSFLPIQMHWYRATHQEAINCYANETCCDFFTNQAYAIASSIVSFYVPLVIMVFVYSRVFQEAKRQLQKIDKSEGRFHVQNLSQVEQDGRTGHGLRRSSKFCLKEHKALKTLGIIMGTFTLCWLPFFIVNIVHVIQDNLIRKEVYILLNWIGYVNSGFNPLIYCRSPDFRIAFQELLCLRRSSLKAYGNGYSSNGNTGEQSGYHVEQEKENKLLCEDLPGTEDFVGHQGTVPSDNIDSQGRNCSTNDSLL

Compound | Potency
C=CC(=O)CCCCC | inactive
CC1CC(OC(=O)c2ccccc2O)CC(C)(C)C1 (configuration not stated) | inactive
C/C(=C1\CCOC(=O)S1)N(C=O)Cc1cnc(C)nc1N | inactive
CCOC(/C=C(\C)CCC=C(C)C)OCC | inactive
COc1ccc2c(c1)CCCC2=O | inactive
CCOC(=O)O[C@]1(C(=O)OCCl)CC[C@H]2[C@@H]3CCC4=CC(=O)C=C[C@]4(C)[C@H]3[C@@H](O)C[C@@]21C | inactive
Cc1ccc(S(=O)(=O)NC(=O)NC2CCCC2)cc1 | inactive
O=C(O)CNc1ccccc1 | inactive
N[C@H]1C(O)O[C@H](CO)[C@@H](O)[C@@H]1O (some centres not stated) | inactive
CCC(C)C(=O)OCCc1ccccc1 (configuration not stated) | inactive
O=C(O)C(=O)Nc1cccc(-c2nn[nH]n2)c1 | inactive
Cc1ccc(C2OC[C@@H]3OC(c4ccc(C)cc4)O[C@H]([C@H](O)CO)[C@@H]3O2)cc1 (some centres not stated) | inactive
CCNc1cc(O)ccc1C | inactive
Nc1cc([N+](=O)[O-])ccc1O | inactive
CCCCCC(=O)CC | inactive
CO[Si](C)(C)OC | inactive
O=C(O)c1ccc(OCCCOc2ccc(C(=O)O)cc2)cc1 | inactive
O=C1c2cccc(O)c2C(=O)c2c(O)cccc21 | inactive
COCC(O)CO (configuration not stated) | inactive
CN(C)C(=S)SC(=S)N(C)C | inactive
C=CC(=O)OCCOC(=O)C=C | inactive
c1ccc2cc3c4ccccc4c4ccccc4c3cc2c1 | inactive
